Results taken from PubChem BioAssay.
Calls of active or inactive are those of the source.

Assays:
[1] = tested on: PRMT1 (protein arginine N-methyltransferase 1); assay: PRMT1 binders on small-molecule microarrays, primary screen, biochemical, small-molecule microarray, 635 nm fluorescence (AID 1088); details: small-molecule microarray binding, higher = more signal;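 further: binding of Prmt1 protein to compounds spotted on small-molecule microarray slides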
[2] = yeast growth modulation, basal conditions, primary screen, YJM789 clinical isolate, OD600, 24 h (AID 1089);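 further: growth of clinical yeast isolate S. cerevisiae YJM 789 seeded 1000 cells per well; test concentration not given here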; details: S. cerevisiae YJM789 growth, higher = more signal, called active from +8 up or from −8 down
[3] = fission yeast growth modulation, primary screen, strain 972, OD600, 24 h, no modulator (AID 1090);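 further: basal condition with compound alone and no growth modifier present; test concentration not given here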; details: S. pombe 972 growth, higher = more signal, called active from +8 up or from −8 down
[4] = S. cerevisiae growth modulation with rapamycin, primary screen, strain BY4716, OD600, 96 h (AID 1091); details: higher = more signal, called active from +8 up or from −8 down; further: test concentration not given here
[5] = molecular target: Torsin-1A-interacting protein 2 (Homo sapiens) (UniProt Q8NFQ8); assay: LULL1 binders on small-molecule microarray, primary screen, cell lysate, human LULL1 lysate, 635/667 nm fluorescence (AID 1092); details: hLULL1 lysate binding, 635 nm fluorescence, higher = more signal;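 further: probe is lysate of COS7 cells overexpressing human LULL1; score merges per-feature 667 nm fluorescence with signal-to-noise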
[6] = E. coli growth modulation, two-sided OD650, primary screen, E. coli filamentation project, strain DRC41, 24 h (AID 1093); details: OD650, 24 h, higher = more signal, called active from +8 up or from −8 down;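 further: MC1000 strain lacking acrAB efflux and sulA so SOS filamentation is blocked; test concentration not given here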
[7] = small-molecule microarray binders of probe aLefty2, primary screen, biochemical, biotinylated probe, 635/667 nm fluorescence (AID 1094); details: higher = more signal;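 further: score merges spot fluorescence near 667 nm with spot signal-to-noise ratio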
[8] = tested on: Noggin (protein binding on small-molecule microarray); assay: Noggin binders on small-molecule microarray, primary screen, biochemical, 635/667 nm fluorescence (AID 1095); details: 635 nm fluorescence, higher = more signal;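 further: score merges 667 nm feature fluorescence with signal to noise over triplicate slides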
[9] = molecular target: Neurogenic locus notch homolog protein 3 (Homo sapiens) (UniProt Q9UM47); assay: NOTCH3 binders on small-molecule microarray, primary screen, biochemical, 635/667 nm fluorescence (AID 1096); details: NOTCH3 binding, 635 nm fluorescence, higher = more signal
[10] = small-molecule microarray binders of probe aEGFR, primary screen, biochemical, biotinylated probe, 635/667 nm fluorescence (AID 1097); details: higher = more signal;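 further: probe is a biotinylated anti-EGFR antibody binding compounds printed on slides; score combines fluorescence near 667 nm and signal to noise of each spot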
[11] = tested on: Plasmodium falciparum Sir2 (PF13_0152, Sir2A); assay: pfSir2 binders on small-molecule microarrays, primary screen, biochemical, small-molecule microarray, 635 nm fluorescence (AID 1098); details: small-molecule microarray binding, fluorescence 635 nm; higher = more signal;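 further: score merges spot fluorescence intensity with its signal-to-noise ratio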
[12] = small-molecule microarray binders of probe aDKK1, primary screen, biochemical, biotinylated probe, 635/667 nm fluorescence (AID 1099); details: higher = more signal;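 further: score merges 667nm spot fluorescence with signal to noise across triplicate slides; reference of the scale not given here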
[13] = small-molecule microarray binders of probe aCHRDL2, primary screen, biochemical, biotinylated probe, 635/667 nm fluorescence (AID 1100); details: higher = more signal
[14] = splicing luciferase reporter signal modulators, primary screen, spliceosome inhibition project, cell-based, HEK293, splice +/- reporter (AID 1101); details: luminescence, 24 h, higher = more signal, called active from +8 up or from −8 down;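 further: HEK293 cells carrying a splicing-competent luciferase reporter gene; test concentration not given here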
[15] = molecular target: Fibroblast growth factor 10 (Homo sapiens) (UniProt O15520); assay: FGF10 binders on small-molecule microarrays, primary screen, biochemical, small-molecule microarray, 635 nm fluorescence (AID 1102); details: FGF10 binding, fluorescence 635 nm, higher = more signal
[16] = tested on: glycogen synthase kinase-3 (GSK3A per assay name; protocol says GSK3B); assay: GSK3 binders on small-molecule microarrays, primary screen, biochemical, small-molecule microarray, 635 nm fluorescence, GSK3A (AID 1103); details: small-molecule microarray binding, fluorescence 635 nm; higher = more signal; further: the record names both GSK3A and GSK3B
[17] = molecular target: Epidermal growth factor receptor (Homo sapiens) (UniProt P00533); assay: EGFR binders on small-molecule microarrays, primary screen, biochemical, small-molecule microarray, 635 nm fluorescence (AID 1104); details: EGFR binding, higher = more signal;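 further: score merges 667 nm emission intensity with spot signal to noise over triplicate slides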
[18] = molecular target: Follistatin-related protein 3 (Homo sapiens) (UniProt O95633); assay: FSTL3 binders on small-molecule microarrays, primary screen, biochemical, small-molecule microarray, 635 nm fluorescence (AID 1105); details: FSTL3 binding, higher = more signal;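 further: score merges emission near 667 nm and signal to noise per printed spot across three slides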
[19] = molecular target: Dickkopf-related protein 1 (Homo sapiens) (UniProt O94907); assay: DKK1 binders on small-molecule microarrays, primary screen, biochemical, small-molecule microarray, 635 nm fluorescence scan (AID 1106); details: DKK1 binding, higher = more signal;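 further: score merges emission near 667 nm with signal to noise over three replicate slides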
[20] = tested on: Inhibin beta A chain (activin A); assay: INHBA (activin A) binders on microarrays, primary screen, biochemical, small-molecule microarray, 635 nm fluorescence scan (AID 1107); details: small-molecule microarray binding, higher = more signal;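 further: mouse activin A protein probed at 4.33 µg/mL on printed slides; score merges bound-protein fluorescence near 667 nm with spot signal-to-noise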

Sequence of Neurogenic locus notch homolog protein 3 (Homo sapiens) (Q9UM47 whole entry, looked up): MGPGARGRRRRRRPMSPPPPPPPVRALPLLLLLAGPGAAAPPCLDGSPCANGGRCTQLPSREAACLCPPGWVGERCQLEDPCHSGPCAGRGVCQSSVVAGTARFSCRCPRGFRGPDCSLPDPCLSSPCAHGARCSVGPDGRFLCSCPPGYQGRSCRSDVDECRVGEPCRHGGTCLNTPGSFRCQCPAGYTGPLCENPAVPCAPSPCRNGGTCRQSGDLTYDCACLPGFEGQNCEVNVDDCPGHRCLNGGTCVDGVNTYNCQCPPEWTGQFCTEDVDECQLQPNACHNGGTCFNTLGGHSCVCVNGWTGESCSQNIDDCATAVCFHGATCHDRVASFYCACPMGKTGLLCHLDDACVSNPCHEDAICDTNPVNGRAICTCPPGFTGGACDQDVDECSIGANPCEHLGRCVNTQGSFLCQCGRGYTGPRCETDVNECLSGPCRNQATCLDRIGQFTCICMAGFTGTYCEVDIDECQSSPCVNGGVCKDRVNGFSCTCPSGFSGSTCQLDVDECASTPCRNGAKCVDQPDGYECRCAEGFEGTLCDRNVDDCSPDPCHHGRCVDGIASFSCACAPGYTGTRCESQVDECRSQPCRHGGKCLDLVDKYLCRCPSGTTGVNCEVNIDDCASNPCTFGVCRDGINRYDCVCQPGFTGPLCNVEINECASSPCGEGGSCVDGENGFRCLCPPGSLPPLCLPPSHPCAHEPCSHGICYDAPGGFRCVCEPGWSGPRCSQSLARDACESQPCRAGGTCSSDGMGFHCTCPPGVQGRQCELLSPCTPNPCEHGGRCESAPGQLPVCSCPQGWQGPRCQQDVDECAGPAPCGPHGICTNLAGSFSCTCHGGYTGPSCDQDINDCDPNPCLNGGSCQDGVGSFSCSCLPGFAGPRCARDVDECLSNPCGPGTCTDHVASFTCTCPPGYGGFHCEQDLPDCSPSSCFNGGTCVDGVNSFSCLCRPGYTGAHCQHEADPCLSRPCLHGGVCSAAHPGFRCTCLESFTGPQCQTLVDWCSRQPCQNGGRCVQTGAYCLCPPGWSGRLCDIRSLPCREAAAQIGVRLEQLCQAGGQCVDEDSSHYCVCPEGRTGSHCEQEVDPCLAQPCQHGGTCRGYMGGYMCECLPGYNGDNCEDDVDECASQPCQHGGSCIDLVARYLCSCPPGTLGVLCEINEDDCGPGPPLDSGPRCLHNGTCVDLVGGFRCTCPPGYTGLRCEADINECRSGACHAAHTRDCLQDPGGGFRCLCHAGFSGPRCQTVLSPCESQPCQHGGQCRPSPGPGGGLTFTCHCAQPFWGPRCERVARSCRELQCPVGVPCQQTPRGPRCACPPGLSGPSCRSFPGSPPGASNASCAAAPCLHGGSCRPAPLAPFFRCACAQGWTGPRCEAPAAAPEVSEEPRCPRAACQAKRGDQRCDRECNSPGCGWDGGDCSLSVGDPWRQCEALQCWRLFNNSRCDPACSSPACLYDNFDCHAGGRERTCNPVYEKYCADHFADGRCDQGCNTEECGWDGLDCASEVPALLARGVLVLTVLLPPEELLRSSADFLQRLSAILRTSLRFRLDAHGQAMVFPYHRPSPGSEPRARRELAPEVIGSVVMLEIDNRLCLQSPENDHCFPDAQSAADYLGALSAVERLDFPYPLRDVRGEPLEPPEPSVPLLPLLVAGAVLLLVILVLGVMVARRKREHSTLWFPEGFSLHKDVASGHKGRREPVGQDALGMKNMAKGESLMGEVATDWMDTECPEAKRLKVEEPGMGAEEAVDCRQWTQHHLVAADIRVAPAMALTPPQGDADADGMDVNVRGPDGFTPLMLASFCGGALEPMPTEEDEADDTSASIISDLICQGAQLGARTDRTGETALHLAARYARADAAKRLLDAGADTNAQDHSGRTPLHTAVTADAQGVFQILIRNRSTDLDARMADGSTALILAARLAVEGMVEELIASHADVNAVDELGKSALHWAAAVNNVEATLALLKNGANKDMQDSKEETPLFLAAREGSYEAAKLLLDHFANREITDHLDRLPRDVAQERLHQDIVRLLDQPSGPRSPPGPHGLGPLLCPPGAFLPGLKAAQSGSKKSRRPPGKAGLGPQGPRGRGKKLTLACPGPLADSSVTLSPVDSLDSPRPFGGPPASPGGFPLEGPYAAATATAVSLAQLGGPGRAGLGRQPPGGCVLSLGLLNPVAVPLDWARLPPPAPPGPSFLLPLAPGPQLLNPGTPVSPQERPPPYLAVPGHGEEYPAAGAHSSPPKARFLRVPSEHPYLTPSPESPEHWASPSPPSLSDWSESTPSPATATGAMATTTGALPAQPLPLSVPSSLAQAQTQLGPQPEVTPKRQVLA
Sequence of Follistatin-related protein 3 (Homo sapiens) (O95633 whole entry, looked up): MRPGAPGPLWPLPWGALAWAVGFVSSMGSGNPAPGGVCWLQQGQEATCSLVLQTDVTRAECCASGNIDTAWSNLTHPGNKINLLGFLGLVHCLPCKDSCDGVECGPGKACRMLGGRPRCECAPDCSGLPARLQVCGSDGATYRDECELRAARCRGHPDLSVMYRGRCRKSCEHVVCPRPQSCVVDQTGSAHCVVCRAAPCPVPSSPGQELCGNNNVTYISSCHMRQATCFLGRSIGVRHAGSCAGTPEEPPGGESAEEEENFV
Sequence of Epidermal growth factor receptor (Homo sapiens) (P00533 whole entry, looked up): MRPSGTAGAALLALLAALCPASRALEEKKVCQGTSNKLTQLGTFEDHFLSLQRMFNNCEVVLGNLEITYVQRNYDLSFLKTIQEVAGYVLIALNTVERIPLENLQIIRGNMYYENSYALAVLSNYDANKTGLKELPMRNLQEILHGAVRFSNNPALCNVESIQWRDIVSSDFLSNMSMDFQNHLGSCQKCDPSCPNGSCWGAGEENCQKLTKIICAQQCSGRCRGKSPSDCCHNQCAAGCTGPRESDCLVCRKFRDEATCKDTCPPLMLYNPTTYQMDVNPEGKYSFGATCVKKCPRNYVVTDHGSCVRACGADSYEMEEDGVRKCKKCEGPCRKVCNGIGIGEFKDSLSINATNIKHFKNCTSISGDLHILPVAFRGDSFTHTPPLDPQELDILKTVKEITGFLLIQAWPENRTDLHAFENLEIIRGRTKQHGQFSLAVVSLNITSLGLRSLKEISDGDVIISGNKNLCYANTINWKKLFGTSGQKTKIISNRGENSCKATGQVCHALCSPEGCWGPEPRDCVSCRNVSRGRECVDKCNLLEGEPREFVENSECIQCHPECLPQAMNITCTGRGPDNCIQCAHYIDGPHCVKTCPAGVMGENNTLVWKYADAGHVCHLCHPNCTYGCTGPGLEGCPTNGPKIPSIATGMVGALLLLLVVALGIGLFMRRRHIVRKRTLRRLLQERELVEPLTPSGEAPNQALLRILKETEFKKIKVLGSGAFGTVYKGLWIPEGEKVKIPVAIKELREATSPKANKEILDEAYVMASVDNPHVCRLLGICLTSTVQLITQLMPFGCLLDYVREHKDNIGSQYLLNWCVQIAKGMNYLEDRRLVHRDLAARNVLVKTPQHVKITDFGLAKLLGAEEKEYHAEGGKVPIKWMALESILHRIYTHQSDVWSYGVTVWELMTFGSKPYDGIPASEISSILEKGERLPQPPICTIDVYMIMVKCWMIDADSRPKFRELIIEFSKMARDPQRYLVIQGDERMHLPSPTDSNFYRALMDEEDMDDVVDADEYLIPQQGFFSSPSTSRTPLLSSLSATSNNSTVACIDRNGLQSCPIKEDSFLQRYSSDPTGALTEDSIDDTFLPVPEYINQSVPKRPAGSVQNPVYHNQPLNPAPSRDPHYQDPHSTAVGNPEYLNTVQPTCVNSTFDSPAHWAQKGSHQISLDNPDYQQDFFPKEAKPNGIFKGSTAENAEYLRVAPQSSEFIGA
Sequence of Dickkopf-related protein 1 (Homo sapiens) (O94907 whole entry, looked up): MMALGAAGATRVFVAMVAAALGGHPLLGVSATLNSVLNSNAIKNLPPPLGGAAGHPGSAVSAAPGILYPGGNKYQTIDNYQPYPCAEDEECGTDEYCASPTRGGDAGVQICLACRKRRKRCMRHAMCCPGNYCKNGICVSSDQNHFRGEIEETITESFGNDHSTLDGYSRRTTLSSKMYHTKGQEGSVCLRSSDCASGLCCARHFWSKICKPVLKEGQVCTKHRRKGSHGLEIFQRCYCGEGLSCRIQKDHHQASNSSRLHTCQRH
Sequence of Fibroblast growth factor 10 (Homo sapiens) (O15520 whole entry, looked up): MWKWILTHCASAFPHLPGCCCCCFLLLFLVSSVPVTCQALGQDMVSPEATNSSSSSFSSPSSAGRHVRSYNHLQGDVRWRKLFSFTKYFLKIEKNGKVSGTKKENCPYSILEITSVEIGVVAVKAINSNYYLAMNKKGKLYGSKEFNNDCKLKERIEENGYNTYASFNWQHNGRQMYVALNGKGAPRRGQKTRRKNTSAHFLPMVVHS
Sequence of Torsin-1A-interacting protein 2 (Homo sapiens) (Q8NFQ8 whole entry, looked up): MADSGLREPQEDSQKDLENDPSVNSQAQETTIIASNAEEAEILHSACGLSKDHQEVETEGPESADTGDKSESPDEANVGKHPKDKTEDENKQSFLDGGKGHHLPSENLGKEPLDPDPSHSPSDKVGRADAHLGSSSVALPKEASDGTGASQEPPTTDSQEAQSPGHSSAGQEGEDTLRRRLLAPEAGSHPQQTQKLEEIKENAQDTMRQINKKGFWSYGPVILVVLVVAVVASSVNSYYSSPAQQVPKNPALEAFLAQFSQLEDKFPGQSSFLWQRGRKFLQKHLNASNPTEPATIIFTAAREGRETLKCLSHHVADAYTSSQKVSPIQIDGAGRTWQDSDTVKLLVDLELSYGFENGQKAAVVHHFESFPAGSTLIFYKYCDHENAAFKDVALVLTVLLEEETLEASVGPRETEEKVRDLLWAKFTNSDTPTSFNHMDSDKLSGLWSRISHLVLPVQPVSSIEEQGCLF

Row | SMILES | composite z-score [1] | z-score [2] | z-score [3] | z-score [4] | composite z-score [5] | z-score [6] | composite z-score [7] | composite z-score [8] | composite z-score [9] | composite z-score [10] | composite z-score [11] | composite z-score [12] | composite z-score [13] | z-score [14] | composite z-score [15] | composite z-score [16] | composite z-score [17] | composite z-score [18] | composite z-score [19] | composite z-score [20]
1 | CS(=O)(=O)CCOC(=O)C1=CC(c2ccc(CO)cc2)=CC(C2CC2)N(Cc2sc3ccccc3c2Cl)C=C1C(=O)OCCS(C)(=O)=O (stereo not given) | 1.46 | -0.348 (inactive) | -3.82 (inactive) | -1.23 (inactive) | 1.67 | -3.01 (inactive) | 0.106 | 0.471 | 0.946 | -0.0188 | 0.677 | 0.251 | 0.365 | 2.53 (inactive) | 0.686 | 0.519 | 0.645 | 1.21 | 0.334 | 1.63
2 | CCN(CC)c1ccc(N2CC=CC34O[C@@H]5/C=C\CCCOC(=O)C5[C@H]3C(=O)N(C(C)CO)[C@@H]4C2=O)cc1 (stereo not given in full) | 0.428 | -0.991 (inactive) | -1.47 (inactive) | -0.497 (inactive) | 0.347 | 1.42 (inactive) | -0.243 | -0.045 | 0.204 | -0.189 | 1.03 | -0.213 | -0.445 | -0.0084 (inactive) | -0.184 | -0.208 | -0.243 | -0.232 | 0.512 | 1.03
3 | CC(C)N1C(=O)C[C@@](C(=O)O)(c2ccc([N+](=O)[O-])cc2)[C@H]1c1ccc(CO)cc1 | 1.01 | 0.548 (inactive) | -0.996 (inactive) | -0.265 (inactive) | 2.72 | 1.27 (inactive) | 0.0511 | -1.13 | 0.0599 | -0.158 | 1.08 | 0.744 | 1.11 | -0.186 (inactive) | -0.443 | -0.381 | -1.12 | -0.633 | -0.803 | 0.593
4 | CCOC(=O)C1=CC[C@@H](c2ccccc2F)N(S(=O)(=O)c2ccc(C)cc2)[C@H]1c1ccccc1 | 1.12 | -0.0047 (inactive) | 1.29 (inactive) | 0.151 (inactive) | 2.72 | -0.818 (inactive) | -0.0551 | 0.63 | 0.812 | -0.101 | 0.441 | 0.128 | -0.106 | -1.12 (inactive) | 0.801 | 1.16 | 0.486 | 0.766 | 0.253 | 0.713
5 | C=CCC(OC(C)=O)[C@@H]1[C@@H](N(Cc2cccc3ccccc23)C(=O)Cc2ccc(OC)cc2)c2cc(OCCCO)ccc2N1C(=O)c1ccc(-c2ccccc2)cc1 (stereo not given in full) | 0.328 | 0.0338 (inactive) | 0.402 (inactive) | -0.962 (inactive) | 1.1 | -0.373 (inactive) | -0.206 | -0.424 | 0.0523 | -0.19 | -0.203 | 0.0699 | 0.44 | -0.279 (inactive) | -0.249 | -0.179 | 0.347 | -0.0555 | -0.324 | 1.43
